Bioassay records deposited in PubChem BioAssay by The Scripps Research Institute Molecular Screening Center.
ssDAF12 agonist: activates DAF-12 receptor from parasite S. stercoralis | hit rate 1% among 370,000 | AID 652126 | HEK293 ssDAF-12/GRIP1 lit1-tk-luc reporter, luminescence; % of 3 µM dafachronic acid response | activation, % at 6.8 µM;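 active = activation above the mean over all tested compounds plus 3 SD, cut at about 0.9% in these data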
DAX1 inh-1: inhibitors of human orphan nuclear receptor DAX1 (NR0B1); HEK293 Gal4-DAX1 luciferase reporter, luminescence; hit rate 0.99% among 340,000; inhibition, % at 6.75 µM; P51843;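 active = inhibition above the mean over all tested compounds plus 3 SD, cut at about 4.2% in these data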;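 also: inhibition shows as a rise in luminescence from relieved DAX1 repression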
Target sequence (P51843 207-470 limits assumed): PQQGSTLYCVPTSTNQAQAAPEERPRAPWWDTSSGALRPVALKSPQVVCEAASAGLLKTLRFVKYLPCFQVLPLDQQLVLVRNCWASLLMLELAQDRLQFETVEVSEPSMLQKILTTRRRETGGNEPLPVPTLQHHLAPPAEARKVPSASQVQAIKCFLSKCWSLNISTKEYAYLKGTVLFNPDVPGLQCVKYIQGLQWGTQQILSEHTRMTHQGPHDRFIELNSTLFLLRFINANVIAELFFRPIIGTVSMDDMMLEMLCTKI
DAX1 inh-2: inhibitors of DAX1 repression of SF-1 activated StAR promoter | HEK293T StAR-luciferase reporter, SF-1/DAX-1 repression relief | hit rate 1.1% among 370,000 | inhibition, % at 6.8 µM | AID 652010;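 active = inhibition above the mean over all tested compounds plus 3 SD, cut at about 3.6% in these data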;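 also: higher inhibition means more luminescence from relief of DAX-1 repression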
hcDAF12 agonist: activates DAF-12 receptor from parasite H. contortus | HEK293 hcDAF-12 lit1-tk-luc reporter, luminescence; 0% DMSO, 100% Δ7-dafachronic acid | activation, % at 6.8 µM | hit rate 1.4% among 370,000 | AID 652067;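 active = activation above the mean of all tested compounds plus 3 SD, cut at about 5.5% in these data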
hgDAF12 agonist: hgDAF-12 agonism, primary luciferase screen; HEK293 GAL4-hgDAF12 UAS-luciferase reporter, agonist luminescence; normalized to butyrate control; activation, % at 6.8 µM; hit rate 1.8% among 370,000; AID 687014;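 active = activation above a cutoff set at the mean of all screened compounds plus 3 SD, cut at about 10% in these data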
Of the large screens only hits and unclear results are named; the others gave an inactive call. This is a sample that favours compounds with a hit; in the whole collection about 4.1% have one here.

COc1cccc(-c2ccc3c(c2)C2CC3CCN2C(C)=O)c1 (centres undefined)	none
O=C(Nc1nc2ccccc2s1)c1cccc(N2C(=O)CCC2=O)c1	none
CCC/C=N/NC(=O)c1ccc(F)cc1	none
COP(=O)(OC)c1nc(-c2cccc3ccccc23)oc1NCc1ccccc1	DAX1 inh-1 4.6
CCOC(=O)c1cccc(NC(=O)c2ccccc2C)c1	hgDAF12 agonist 11
CNc1cccc(-c2ccc(C(C)=O)s2)n1	DAX1 inh-2 4.0 (no result: DAX1 inh-1)
O=C(Cc1ccccc1)NNC(=O)C1CC=CCC1 (centres undefined)	none
COC(=O)c1ccc(COc2ccc3ccc(=O)oc3c2)o1	none
COc1ccc(-c2nnc(SCc3ccccc3F)o2)cc1	DAX1 inh-2 4.4, hcDAF12 agonist 6.4, hgDAF12 agonist 12
CC(=O)c1ccc(NC(=O)N2CCc3ccccc3C2)cc1	none
Clc1cncc(Cl)c1N/N=C/c1ccccc1	none
COc1ccc(/C=N/N=C2/SCC(=O)N2Cc2ccccc2)cc1	DAX1 inh-1 5.8, hgDAF12 agonist 13
c1ccc(Cc2cnc(N3CCN(Cc4ccc5c(c4)OCCO5)CC3)nc2)cc1	none (no result: DAX1 inh-1)
CC(/C=N/NC(=O)Cn1cnc2ccccc21)=C\c1ccccc1	ssDAF12 agonist 8.4
Cc1ccc(S(=O)(=O)N2CCN(c3cnn(C)c(=O)c3Cl)CC2)cc1	none
CC1=C(C(=O)N(C)C)CC(CC(=O)NC2CCCC2)C(=O)N1CCC1=CCCCC1 (centres undefined)	hgDAF12 agonist 12
COc1cc([C@H]2Oc3c(OC)cc(CCCO[C@@H]4O[C@H](CO)[C@@H](O)[C@H](O)[C@H]4O)cc3[C@@H]2CO)ccc1O	DAX1 inh-1 4.7
COc1ccc([C@H]2C[C@H](O)[C@@H](n3cc(-c4ccc(F)cc4)nn3)CN2Cc2cccs2)cc1	none
C/C(=N/NC(=O)c1ccc(-c2ccccc2)cc1)c1cccc(O)c1	none
Cc1ccc2c(c1)-c1c(cnn1CC(=O)NCCc1ccc(Cl)cc1)CO2	none (no result: DAX1 inh-1)
O=C(CC1C[C@H](C(=O)N2CCCCC2)[C@@]2(CCc3ccccc3)c3[nH]c4ccccc4c3CCN2C1=O)NCCc1ccccn1 (some centres undefined)	none
CNc1nnc(-c2ccc(N(C)C)cc2)s1	DAX1 inh-2 5.8, hgDAF12 agonist 11
CCc1nc(SC)[nH]c(=O)c1C	none
CC(C)CNc1cccc2c1S(=O)(=O)N[C@@H](CC(C)C)CO2	none (no result: DAX1 inh-1)
Cc1ccc2c(CN3CCC(C)CC3)cc(=O)oc2c1C	none
O=C(c1cc(-c2ccc3c(c2)OCO3)on1)N1CCCCC1	hcDAF12 agonist 5.8
CCOc1ccc(/C=N/NS(=O)(=O)c2ccc(C)cc2)cc1OC	none
CCC(c1nnc(SCC(=O)Nc2cccnc2Cl)n1-c1ccccc1)N(C)C (centres undefined)	none
CCn1c(SCC(=O)Nc2ccc(C)cc2)nc(O)cc1=O	DAX1 inh-1 4.5
Nc1nc2c(ncn2[C@@H]2O[C@H](C(=O)NCCCN3CCCC3=O)[C@@H](O)[C@H]2O)c(=O)[nH]1	none (no result: DAX1 inh-1)
Cc1cccc(N2CC(=O)N(c3cccc(C)c3)CC2=O)c1	none
COc1cc(/C=N/Nc2ccccn2)cc(OC)c1O	none
COc1ccc(-c2cc3ncc(C(C)=O)c(C)n3n2)cc1	DAX1 inh-1 4.4
Clc1ccccc1OCc1nnc(-c2ccccc2)o1	hgDAF12 agonist 12.8
COc1cc(N2CCC(O)CC2)ccc1Nc1nnc(Cl)c(Nc2ccccc2S(C)(=O)=O)n1	none (no result: ssDAF12 agonist, DAX1 inh-2, hcDAF12 agonist, hgDAF12 agonist)
O=C(NCC(=O)N1CCCC1)c1cccs1	none
O=C1C(=Cc2cccs2)C(=O)c2ccccc21	none
CN(C(=O)/C=C/c1ccccc1)C1CCS(=O)(=O)C1 (centres undefined)	none
COc1ccc(Cl)cc1S(=O)(=O)N1CCCC(C(=O)NCc2ccccc2)C1 (centres undefined)	none
O=C(NN=C1CCCC1)c1ccccc1[N+](=O)[O-]	none
c1ccc(-c2nnc(-c3ccccc3)nn2)cc1	ssDAF12 agonist 1.0 (no result: DAX1 inh-1)
Cn1c2[n+](c3ccc(Cl)cc3c1=O)Cc1ccccc1-2	DAX1 inh-1 5.7
Cc1cc(C)c(S(=O)(=O)Nc2nnc(CC(C)C)s2)c(C)c1	DAX1 inh-1 4.4
O=C(O)c1cccc(N=NN2CCOCC2)c1	DAX1 inh-2 3.7 (no result: DAX1 inh-1)
COC(=O)c1sc(NC(=O)CSc2nnc(Cn3nnc4ccccc43)n2C)nc1C	ssDAF12 agonist 1.1
COc1cc(/C=N/N=C(\N)c2nonc2N)cc(OC)c1O	DAX1 inh-1 4.2, hgDAF12 agonist 13
CC(NC(=O)CCC(=O)NC(C)c1ccccc1)c1ccccc1 (centres undefined)	none
COc1cc(CNc2cccc(F)c2)cc(Br)c1O	ssDAF12 agonist 1.5
CC(=O)Nc1ccc(C(=O)Nc2ccc3c(c2)OCCO3)cc1	none
CC(=O)NC12CC3CC(C1)CC(C(=O)Nc1nc4ccc(F)cc4s1)(C3)C2	none
CC(C)(C)c1ccc(-c2nnc(SCC(=O)Nc3ccc(S(=O)(=O)Nc4nccs4)cc3)n2Cc2ccco2)cc1	none (no result: DAX1 inh-1)
C/C(=N\NC(=O)c1cc2ccccc2cc1O)c1cccs1	none
CCCOc1ccc(C2c3c(oc4cc(C)c(C)cc4c3=O)C(=O)N2CCCN(C)C)cc1 (centres undefined)	DAX1 inh-1 6.7
Cc1ccc(CNC(=O)CSc2ncc(C(=O)Nc3ccccc3)c(=O)n2C)cc1	ssDAF12 agonist 1.6
CC(C)(C)c1ccc(S(=O)(=O)N2CCC(C(=O)N3CCN(C4CCCCC4)CC3)CC2)cc1	none (no result: DAX1 inh-1)
CCc1ccc2nc(NC(=O)Cn3cnc4ccccc4c3=O)sc2c1	ssDAF12 agonist 1.2
CCCc1nc2ccccc2c(=O)n1NC(=O)c1c(O)c2ccccc2n(C)c1=O	none
CC(C)(C)C1(O)CC(C(F)(F)F)=NN1C(=O)CCCc1ccccc1 (centres undefined)	DAX1 inh-1 4.6
Cc1ccc(Nc2nc(COC(=O)C3CC3)cs2)cc1	hgDAF12 agonist 11
CC1Oc2ccccc2N(CC(=O)Nc2ccc3c(c2)OCO3)C1=O (centres undefined)	none
COc1ccc2c(c1OC)C(=O)N(c1ccc(C)cc1)C2	DAX1 inh-1 6.2, hgDAF12 agonist 12
Cc1cc(C(=O)COC(=O)C23CC4CC(CC(O)(C4)C2)C3)c(C)n1-c1c(C)n(C)n(-c2ccccc2)c1=O	none
CCCCCOC(=O)c1[nH]c2c(c1C)C(=O)C(C(=O)OC)C(C)C2 (centres undefined)	none
Fc1ccc(-c2nc3ccc(Br)cn3c2Cc2ccccc2)cc1	none
COC(=O)c1ccccc1NC(=S)N(Cc1ccc2c(c1)OCO2)Cc1cc2cc(OC)ccc2[nH]c1=O	none
